According to PubChem BioAssay (NCI):
About 83,000 compounds went through this panel and 20% of them were active in at least one assay; those are over-represented in the sample as a whole.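 Negative percent growth values reflect cell death: -40 means 40% of the cells present at the start died, and -100 means all died.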 Unmarked numbers belong to inactive results. Calls of active or inactive are those of the source. The calls were made as follows: active = growth percent below 10; inactive = the rest.

Experiments:
Assay in all cases: NCI-60 one-dose screen, 48 h (100 = growth as untreated, 0 = no growth, -100 = all killed)
Details in all cases: 10 µM unless noted
HCT-15 colon = tested on: HCT-15 colon
HT29 colon = tested on: HT29 colon
SNB-75 CNS = tested on: SNB-75 CNS
SNB-19 CNS = tested on: SNB-19 CNS
U251 CNS = tested on: U251 CNS
PC-3 prostate = tested on: PC-3 prostate
SK-MEL-5 melanoma = tested on: SK-MEL-5 melanoma
UACC-62 melanoma = tested on: UACC-62 melanoma
SK-MEL-28 melanoma = tested on: SK-MEL-28 melanoma
SK-MEL-2 melanoma = tested on: SK-MEL-2 melanoma
EKVX NSCLC = tested on: EKVX NSCLC
SN12C renal = tested on: SN12C renal
UO-31 renal = tested on: UO-31 renal
TK-10 renal = tested on: TK-10 renal
ACHN renal = tested on: ACHN renal
CAKI-1 renal = tested on: CAKI-1 renal
A498 renal = tested on: A498 renal
CCRF-CEM leukemia = tested on: CCRF-CEM leukemia
MOLT-4 leukemia = tested on: MOLT-4 leukemia

Row | Structure (SMILES) | growth (HCT-15 colon) | growth (HT29 colon) | growth (SNB-75 CNS) | growth (SNB-19 CNS) [%] | growth (U251 CNS) | growth (PC-3 prostate) [%] | growth (SK-MEL-5 melanoma) | growth (UACC-62 melanoma) | growth (SK-MEL-28 melanoma) | growth (SK-MEL-2 melanoma) | growth (EKVX NSCLC) | growth (SN12C renal) | growth (UO-31 renal) | growth (TK-10 renal) | growth (ACHN renal) | growth (CAKI-1 renal) | growth (A498 renal) | growth (CCRF-CEM leukemia) | growth (MOLT-4 leukemia)
1 | CC(=O)c1c(C)[nH]c(-c2nc3ccc(N4CCN(C)CC4)cc3[nH]2)c1-c1ccc(OCC2CCOCC2)cc1 | 5.23% (active) | 8.59% (active) | -9.92% (active) | 42.7 | 48.2% | 40.4 | -1.59% (active) | 20.4% | 45.7% | 53.3% | 35.6% | 39.9% | 6.97% (active) | -5.8% (active) | 19.2% | 12.4% | 30.8% | 30.9% | 47.5%
2 | C=C(C)[C@@H]1CC[C@]2(C(=O)NNC(=O)c3cccnc3)CC[C@]3(C)[C@H](CC[C@@H]4[C@@]5(C)CCCNC(C)(C)[C@@H]5CC[C@]43C)[C@@H]12 | 62.4% | 11.3% | 80% | 91.2 | 64.6% | 50.3 | 74.4% | 91% | 90% | 100% | 94.3% | 83.7% | 64% | 158% | 98.1% | 76% | 88.1% | 65.6% | 40.1%
3 | C[C@@H](Oc1ccc(C(=O)NS(=O)(=O)C(C)(C)C)cc1C(F)(F)F)c1ccc(Oc2ccccc2)cn1 | 23.8% | 34.6% | -9.43% (active) | 20 | 25.6% | 47.5 | 23.2% | 18% | 47.1% | 38.2% | 65% | 61.2% | 58.8% | 79.1% | 61.8% | 38.8% | -0.737% (active) | 25.9% | 57.3%
4 | CC1(n2nnnc2N2CCCN(c3ncccc3N)CC2)CCC1 | 58.3% | 108% | 81.7% | 98.6 | 101% | 75.3 | 86.3% | 94.9% | 100% | 110% | 97.5% | 95.7% | 92.4% | 99% | 99.2% | 90.7% | 93.3% | 103% | 99.3%
5 | NC1=C(C/C(N)=N\O)C(c2ccccc2Cl)c2c(ccc3ccccc23)O1 (stereo not given) | 47.7% | 97.1% | 75.2% | 86.8 | 91.3% | 74.2 | 86.8% | 52.2% | 80.2% | 90.4% | 80.9% | 91.3% | 58.6% | 180% | 83% | 49.5% | 96.8% | 79.8% | 76%
6 | CC1(C)C(=O)/C(=C\c2cccnc2)C[C@]2(C)[C@H]3CC[C@@H]4[C@@H](C(=O)/C=C/c5ccncc5)CC[C@@]4(C)[C@]3(C)CC[C@@H]12 | -36% (active) | 9.87% (active) | 62.6% | 15.1 | -7.74% (active) | 19.5 | -10.9% (active) | -26.7% (active) | 26.7% | -3.01% (active) | 50.4% | 8.09% (active) | -94.5% (active) | 65.6% | -78.8% (active) | 28.4% | 47.3% | 8.73% (active) | 8.03% (active)
7 | O=C(NC1=CC(=O)c2ccccc2C1=O)c1ccccc1 | 29.1% | 71.2% | 34% | 36.3 | 21.1% | 16.6 | 0.587% (active) | 15% | 52.3% | 0.417% (active) | 9.48% (active) | 29.2% | -47.5% (active) | 53.3% | 2.6% (active) | 29.6% | 53.3% | 8.93% (active) | -16.9% (active)
8 | O=C1c2cccc3cccc(c23)C(=O)N1CC#Cc1ccc2c3c(cccc13)C(=O)N(CCN1CCNCC1)C2=O | 61.7% | 23.5% | 99.6% | 86.2 | 56.4% | 85.5 | 103% | 105% | 13.5% | 113% | 104% | 97.2% | 97.7% | 141% | 74.4% | 82.4% | 112% | 7.71% (active) | 6.74% (active)
9 | Cc1cc2nc3c4cc(Cl)ccc4n(CCN(C)C)c3nc2cc1C | -25.1% (active) | 1% (active) | 26.3% | 15.4 | 12.3% | 27.2 | 41% | -70.7% (active) | -59.3% (active) | 43.6% | 20.4% | 17.7% | -45% (active) | 19.4% | -10% (active) | -7.17% (active) | 73.9% | 24.6% | 2.26% (active)
10 | N#CC1=C(N)Oc2c(c(N)nn2-c2ccccc2)C1c1ccc(Cl)cc1 (stereo not given) | 107% | 107% | 77.3% | 94.7 | 94.9% | 91.7 | 101% | 86% | 100% | 103% | 90.7% | 97.8% | 61.2% | 152% | 93.1% | 86.8% | 97.8% | 101% | 98.8%
11 | CC(C)/C=C/CC[C@](C)(O)[C@H]1CC[C@]2(C)[C@@H]1CC[C@@H]1[C@@]3(C)C/C(=C/c4cccc(C(F)(F)F)c4)C(=O)C(C)(C)[C@@H]3CC[C@]12C | 90.6% | 97.3% | 62.8% | 92.2 | 92.6% | 79.5 | 97.6% | 81.8% | 105% | 126% | 103% | 89.2% | 79.6% | 157% | 97% | 64.3% | 99% | 86.9% | 88.3%
12 | Cn1cc(-c2csc(-c3c[nH]c4ccccc34)n2)c2cccnc21 | 25.6% | 10.2% | -5.48% (active) | 47.2 | 27.2% | 22.1 | 11.1% | 44.7% | 53.9% | 38.2% | 42.5% | 46.5% | 57.2% | 48% | 51.8% | 15.7% | 13.5% | 20.4% | 44.4%
13 | Cc1ccc(S(=O)(=O)Nc2ccc(-c3cc(-c4cccc(F)c4)c(C#N)c(N)n3)cc2)cc1 | -23.3% (active) | -7.07% (active) | -11.7% (active) | 51.4 | 22.6% | 18.6 | 28.4% | -6.88% (active) | -33.3% (active) | 17.1% | 51.6% | 11.5% | -88.2% (active) | -70.8% (active) | -71.9% (active) | 10.9% | 68.1% | 7.69% (active) | 9.77% (active)
14 | COC(=O)[C@]12CC[C@@H](C(/C=C/c3cccnc3)=N/O)[C@@H]1[C@H]1CC[C@@H]3[C@@]4(C)CC(=C/c5cccnc5)/C(=N/O)C(C)(C)[C@@H]4CC[C@@]3(C)[C@]1(C)CC2 | 23.4% | 32.8% | 22.8% | 71.9 | 52.9% | 20.8 | -21.5% (active) | 15.7% | 50.8% | 46% | 26% | 44.5% | 19.5% | 67.9% | 42.9% | 23.7% | 92.5% | 16.6% | 2.12% (active)
15 | CN1CCN(CC#CCn2c3c(c4ccccc42)C[C@]2(C)[C@H]4CC[C@@H]5[C@H]6[C@H]7OC(=O)[C@@]6(CCC7(C)C)CC[C@@]5(C)[C@]4(C)CC[C@H]2C3(C)C)CC1 | 38.1% | 30.4% | 113% | 87.6 | 25% | 58.5 | 93.3% | 99.5% | 106% | 118% | 99.2% | 52.8% | 67.2% | 161% | 91.3% | 52.4% | 71.6% | -0.753% (active) | 41.6%
